Bioassay records from PubChem BioAssay.
Hits are enriched below; roughly 1.3% of the tested compounds scored in any of these assays.
COUP-TFII inh – NR2F2 transcriptional activity inhibitors, primary screen, cell-based, luciferase reporter, HEK293T, luminescence. COUP transcription factor 2 (Homo sapiens), P24468. HEK293T NGFI-A luciferase reporter. inhibition, % at 8.6 µM. 370,000 compounds, 0.7% hits. AID 686940, 2013;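 active means inhibition above a per-plate cutoff, mean inhibition of test wells between control levels plus 3 SD, cut at about 38% in these data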;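 further: cells cotransfected with COUP-TFII expression vector driving the NGFI-A reporter; 0% = median of COUP-TF2 test wells and 100% = reporter-only cells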
NR5A2 inv ag – LRH-1 (NR5A2) inverse agonists, primary screen, cell-based, luminescence, HEK293T, StAR-luciferase reporter; inhibition, % at 3.6 µM; LRH-1 transfected, 24 h; 360,000 compounds, 0.13% hits;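 active means inhibition above the mean inhibition of all tested compounds plus 3 SD, cut at about 73% in these data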;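 further: 0% = DMSO wells and 100% = reporter-only cells lacking LRH-1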
Target sequence (O00482 whole entry, looked up): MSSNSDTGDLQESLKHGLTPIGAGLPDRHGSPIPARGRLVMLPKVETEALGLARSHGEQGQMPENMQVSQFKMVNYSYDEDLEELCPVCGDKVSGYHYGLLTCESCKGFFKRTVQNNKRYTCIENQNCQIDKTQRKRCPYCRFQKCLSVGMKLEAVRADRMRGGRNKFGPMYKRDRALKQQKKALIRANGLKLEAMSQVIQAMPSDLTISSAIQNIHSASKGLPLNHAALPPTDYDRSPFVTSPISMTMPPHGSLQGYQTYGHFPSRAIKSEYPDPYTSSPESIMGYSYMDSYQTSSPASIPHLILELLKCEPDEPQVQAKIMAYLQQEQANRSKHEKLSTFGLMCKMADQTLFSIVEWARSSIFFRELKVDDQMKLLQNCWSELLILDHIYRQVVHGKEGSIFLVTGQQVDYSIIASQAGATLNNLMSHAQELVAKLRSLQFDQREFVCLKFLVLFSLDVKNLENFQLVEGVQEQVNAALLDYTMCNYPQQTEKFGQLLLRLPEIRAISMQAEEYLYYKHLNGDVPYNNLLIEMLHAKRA
Gli-Sufu antag – Gli-Sufu pathway antagonists, primary screen, luciferase luminescence, Sufu-KO-LIGHT cells, uHTS; Sufu-KO-LIGHT fibroblasts, Gli luciferase reporter luminescence; inhibition, % at 5 µM; 340,000 compounds, 0.74% hits;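 active means inhibition above about 55%, limit read from the data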;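 further: 0% = DMSO-treated cells and 100% = wells with medium but no cells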
SRC2 inh – inhibition of GAL4-SRC2 driven luciferase reporter, primary screen, SRC2 inhibitor project, cell-based, luminescence | Nuclear receptor coactivator 2 (Homo sapiens), Q15596 | HEK293 GAL4-SRC2 luciferase reporter | inhibition, % at 9 µM | 370,000 compounds, 0.17% hits;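 active means inhibition above the mean inhibition of all tested compounds plus 3 SD, set per campaign, cut at about 52% in these data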;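 further: 0% = DMSO treated cells and 100% = cells given Gossypol at 36 µM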
SRC3 inh – SRC3 coactivator transcriptional activity inhibitors, primary screen, cell-based, luminescence. inhibition, % at 3.6 µM. Nuclear receptor coactivator 3 (Homo sapiens), Q9Y6Q9. AID 588352, 2011. HEK293 GAL4-SRC3 luciferase reporter. 360,000 compounds, 0.17% hits;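 active means inhibition above a per-campaign cutoff, the mean of all compounds plus 3 SD, cut at about 60% in these data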;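 further: 0% = DMSO-treated cells and 100% = gossypol-treated cells at 36 µM; higher means less SRC3-driven luciferase light from the GAL4 reporter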
NCOA1 inh – SRC1 coactivator transcriptional activity inhibitors, primary screen, cell-based, luminescence; 360,000 compounds, 0.12% hits; AID 588354, 2011; inhibition, % at 3.6 µM; Nuclear receptor coactivator 1 (Homo sapiens), Q15788; HEK293 GAL4-SRC1 luciferase reporter;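 active means inhibition above the campaign mean plus 3 SD, with each screening campaign given its own cutoff, cut at about 60% in these data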;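 further: 0% = DMSO treated cells and 100% = gossypol at 36 µM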
Active calls of the source: *; . = no result given.

SMILES	COUP-TFII inh	NR5A2 inv ag	Gli-Sufu antag	SRC2 inh	SRC3 inh	NCOA1 inh
O=[N+]([O-])c1ccccc1/C=C/C1Nc2cccc3cccc(c23)N1	-3	.	.	-22	.	.
CCCC(=O)NC(c1ccc(Cl)cc1Cl)c1ccc2cccnc2c1O (stereo not drawn)	-18	27	89*	36	37	28
CC(C)C[C@@H]1COc2cc(Br)ccc2S(=O)(=O)N1Cc1cn(Cc2ccc(Cl)cc2)nn1	-18	.	.	0	.	.
Cc1ccc(S(=O)(=O)/C(=C/Cl)NC(=O)c2ccccc2)cc1	30	49	-8	61*	52	15
CCC(=O)NC(c1cccs1)c1ccc2cccnc2c1O (stereo not drawn)	17	18	81*	31	36	10
CCOC(=O)C1CCCN(S(=O)(=O)c2ccc(C)cc2)C1 (stereo not drawn)	3	24	4	8	9	2
CN(C)C(=O)COc1ccc2ccc(=O)oc2c1	-10	8	-4	-1	-8	10
Cc1cccc(-c2cccc3c4c([nH]c23)[C@@H]2C[C@H](N(C)C(=O)c3ccccc3F)[C@H]([C@H](C)O)CN2CC4)c1	5	.	.	-9	.	.
CCN1C(=O)/C(=C\N(C)C)NC1=S	12	-1	-18	16	8	12
COC(=O)C1=C(C)N(C)C(=NCc2ccccc2C(F)(F)F)NC1c1ccc(C(F)(F)F)cc1 (stereo not drawn)	0	.	.	-13	.	.
CCOc1ccc(NC(=O)c2ccc(NC(=O)c3ccc(CN4CCOCC4)cc3)cc2)cc1	30	8	6	7	5	7
COC(=O)[C@]12C[C@H](CC(=O)NCc3ccc(OC)c(OC)c3)C(=O)N(Cc3cccc4ccccc34)C1=C[C@H](C(C)(C)C)O[C@@H]2C	1	.	.	10	.	.
CC(=O)Nc1ccc(S(=O)(=O)N(C)Cc2ccccc2)cc1	4	6	-7	-23	-3	-14
COc1ccc2c(c1)-c1c(ssc1=S)C(C)(C)N2	24	46	-21	42	66*	58
CC1CCC(C(C)C)C(OC(=O)Cn2c(-c3ccc(Cl)cc3)[n+](C)c3ccccc32)C1 (stereo not drawn)	4	26	72*	7	31	18
CC(=O)N1CCC(C(=O)N2CCN(S(=O)(=O)c3cccs3)CC2)CC1	-18	2	13	4	-12	-1
CCOc1ccc(-c2cc(CCCC(=O)NCCc3ccc(OC)c(OC)c3OC)no2)cc1	13	-6	14	41	2	2
COCc1cc(N2CCNC[C@@H]2C)ccc1N1CCN(Cc2ccccc2)[C@@H](C)C1	-16	.	.	10	.	.
CCOc1ccc(C(=O)CSCCC(=O)O)cc1	56*	5	16	55*	23	13
Cc1ccc(N(CC(=O)NC2CCCCCC2)S(=O)(=O)c2c(C)nn(C)c2C)cc1	24	-2	3	-13	-5	5
CC(C)n1cnc2c(NCc3ccccc3)cc(N[C@H](C)CO)cc21	.	90*	1	.	92*	89*
CN1/C(=C\C(=O)c2cccnc2)C(C)(C)c2ccccc21	-8	-25	5	-11	-8	-1
CCCC(=O)NC(c1ccccc1OC)c1ccc2cccnc2c1O (stereo not drawn)	.	80*	.	.	53	39
CC(C)(C)OC(=O)N1CCC2CCN(S(C)(=O)=O)CC21 (stereo not drawn)	7	.	.	-1	.	.
Cc1cccc(NS(=O)(=O)c2ccc(NC(=O)CN(c3cc([N+](=O)[O-])ccc3C)S(C)(=O)=O)cc2)c1	-25	19	20	54*	40	17
SMILES	COUP-TFII inh	NR5A2 inv ag	Gli-Sufu antag	SRC2 inh	SRC3 inh	NCOA1 inh
CCOC(=O)C1=C(C(=O)OCC)C2N(Cc3ccc(C#N)cc3)c3ccccc3[C@@]23C[C@@H](C(=O)OC)N(S(=O)(=O)c2ccccc2C)C3=N1 (stereo partly drawn)	2	.	.	-12	.	.
COc1ccc(-c2cn[nH]c2-c2ccc(OC)cc2O)cc1	16	11	-14	52*	40	34
CC(=O)N(c1nc2ccccc2s1)N1C(=O)c2ccccc2C1=O	-14	.	.	-23	.	.
C=CCOC(=O)N[C@@H](c1cccc(OC)c1)[C@@H](C)/C=C/CC(=O)O	-2	.	.	8	.	.
CCOC(=O)/C(=C\c1ccc(OC(F)F)cc1)C1=Nn2c(nnc2-c2ccc(Cl)cc2)SC1	.	21	56*	.	15	24
CCCCNC(=O)c1ccc(N2CCOCC2)c(NS(=O)(=O)c2ccc(OC)cc2)c1	-3	-2	4	0	11	10
CN(C)S(=O)(=O)c1cccc(NC(=O)COC(=O)CCSc2ccc(Cl)cc2)c1	4	-16	3	1	20	4
COc1cccc(CN(C)C(=O)[C@H]2O[C@@H](n3cnc4c(=O)[nH]c(N)nc43)[C@H](O)[C@@H]2O)c1	7	.	.	8	.	.
CCN1CCS/C1=C/C=C/C1=[N+](CC)CCS1	.	67	82*	.	28	52
C/C(=N/NC(=O)c1ccc(C(C)(C)C)cc1)c1ccccn1	8	-11	65*	0	14	-9
O=C1C=CC(=O)N1Cc1ccccc1	61*	-11	-1	-9	-23	0
CCc1ccc(-c2nc(CN3CCC(C(=O)NCc4ccc(F)cc4)CC3)c(C)o2)cc1	5	-5	93*	-10	-6	2
COc1cc(C(=O)/C=C/c2cccnc2)c([N+](=O)[O-])cc1OC	28	51	1	61*	56	40
COC(=O)[C@]12C[C@H](CC(=O)N3CCCCC3)C(=O)N(Cc3ccccc3)C1=C[C@H](C1CCCC1)O[C@@H]2C	11	.	.	12	.	.
C=C1C(=O)[C@@]23[C@H](O)C[C@@H]4C(C)(C)CC[C@H](O)[C@@]4(C)[C@@H]2CC[C@@H]1[C@H]3O	23	38	80*	60*	35	44
Cc1ccccc1CN1CC2=C(CCN(Cc3ccccc3)C2=O)N2CCN=C12	37	85*	.	2	62*	49
Cc1ccc(-n2c(O)c(C=Nc3cc(C)on3)c3ccccc3c2=O)c(C)c1	-1	22	34	3	67*	54
Cc1cc(C)c(C(=O)/C=C/c2cccc3ccccc23)c(=O)[nH]1	20	55	5	66*	78*	56
